High-throughput results: PubChem BioAssay, several laboratories
COUP-TFII inh: blocks human COUP-TFII nuclear receptor; inhibition, % at 8.6 µM; P24468; AID 686940; HEK293T NGFI-A luciferase reporter, luminescence; 0.7% of 370,000 active;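 active = inhibition above a per-plate cutoff, mean inhibition of test wells between control levels plus 3 SD, cut at about 38% in these data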;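 also: cells cotransfected with COUP-TFII expression vector driving the NGFI-A reporter; 0% = median of COUP-TF2 test wells and 100% = reporter-only cells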
Efflux pump mplx: blocks antifungal efflux pumps in multiplex yeast assay; S. cerevisiae Candida pump triplex, Nile Red efflux; inhibition, % at 10 µM; 0.44% of 330,000 active; AID 485275;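 active = plate passing quality check with inhibition over a set limit, or well fluorescence over plate mean plus 4 SD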;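 also: Nile Red retained in pooled yeast measured as flow cytometry median fluorescence; 0% = buffer negative control and 100% = Enniatin B positive control; higher means more Nile Red kept so more efflux inhibition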
NR5A2 inv ag: suppresses constitutive activity of human LRH-1; AID 602396; HEK293T StAR-luciferase reporter, LRH-1 transfected, 24 h; 0.13% of 360,000 active; O00482; inhibition, % at 3.6 µM;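 active = inhibition above the mean inhibition of all tested compounds plus 3 SD, cut at about 73% in these data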;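 also: 0% = DMSO wells and 100% = reporter-only cells lacking LRH-1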
Target sequence (O00482 whole entry, looked up): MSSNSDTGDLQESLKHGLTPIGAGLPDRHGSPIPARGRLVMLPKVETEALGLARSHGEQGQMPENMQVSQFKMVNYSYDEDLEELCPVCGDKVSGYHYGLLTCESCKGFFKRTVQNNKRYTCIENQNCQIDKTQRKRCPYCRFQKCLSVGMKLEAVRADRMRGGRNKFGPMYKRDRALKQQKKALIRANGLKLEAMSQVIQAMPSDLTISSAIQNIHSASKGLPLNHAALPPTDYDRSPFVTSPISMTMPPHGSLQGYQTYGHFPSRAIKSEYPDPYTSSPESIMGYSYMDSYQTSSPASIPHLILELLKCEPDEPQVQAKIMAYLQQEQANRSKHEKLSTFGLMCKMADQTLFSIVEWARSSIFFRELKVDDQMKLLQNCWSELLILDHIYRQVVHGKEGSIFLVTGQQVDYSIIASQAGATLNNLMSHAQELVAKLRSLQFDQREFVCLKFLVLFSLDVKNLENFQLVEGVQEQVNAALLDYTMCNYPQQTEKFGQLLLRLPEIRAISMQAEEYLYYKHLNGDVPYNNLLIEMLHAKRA
NCOA2 inhibitor: human SRC2 (NCOA2) inhibition. HEK293 GAL4-SRC2 luciferase reporter, luminescence. 0.17% of 370,000 active. inhibition, % at 9 µM;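 active = inhibition above the mean inhibition of all tested compounds plus 3 SD, set per campaign, cut at about 52% in these data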;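 also: 0% = DMSO treated cells and 100% = cells given Gossypol at 36 µM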
SRC1 inh: human NCOA1 inhibition | Q15788 | HEK293 GAL4-SRC1 luciferase reporter, luminescence | inhibition, % at 3.6 µM | 0.12% of 360,000 active | AID 588354;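 active = inhibition above the campaign mean plus 3 SD, with each screening campaign given its own cutoff, cut at about 60% in these data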;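 also: 0% = DMSO treated cells and 100% = gossypol at 36 µM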
NCOA3 inh: inhibits human SRC3 coactivator; HEK293 GAL4-SRC3 luciferase reporter, luminescence; Q9Y6Q9; inhibition, % at 3.6 µM; 0.17% of 360,000 active;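 active = inhibition above a per-campaign cutoff, the mean of all compounds plus 3 SD, cut at about 60% in these data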;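 also: 0% = DMSO-treated cells and 100% = gossypol-treated cells at 36 µM; higher means less SRC3-driven luciferase light from the GAL4 reporter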
Yeast cmpd fluor: flagged as fluorescent in efflux inhibitor counter-screen; fluorescence ratio to DMSO, % at 10 µM; 4% of 1,700 active; AID 588517; S. cerevisiae AD/pABC3, compound fluorescence, flow cytometry; shares compounds with Efflux pump mplx;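 active = fluorescence ratio to DMSO above its plate's cutoff, the plate mean ratio plus 5 SD, cut at about 210% in these data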;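 also: unstained yeast with no Nile Red so the signal is compound autofluorescence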
Mdr1 pump inh: Candida Mdr1 efflux pump inhibition | shares compounds with Efflux pump mplx | S. cerevisiae AD/CaMDR1, Nile Red efflux, flow cytometry | inhibition, % at 10 µM | 1% of 1,700 active | AID 588518; in the data active = inhibition above about 26%;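 also: 0% = DMSO vehicle and 100% = reference inhibitor; higher means more Nile Red retained so more efflux inhibition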
CaCdr2 efflux inh: Candida Cdr2 efflux pump inhibition | 4% of 1,700 active | S. cerevisiae AD/CaCDR2, Nile Red retention, flow cytometry | shares compounds with Efflux pump mplx | Nile Red retention ratio vs DMSO, % at 10 µM; in the data active = Nile Red retention ratio vs DMSO above about 190%;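 also: higher ratio means more blocking of Cdr2 efflux of the dye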
CaCdr1 efflux inh: blocks the Candida albicans Cdr1 efflux pump in yeast; inhibition, % at 10 µM; shares compounds with Efflux pump mplx; 1% of 1,700 active; S. cerevisiae AD/CaCDR1, Nile Red efflux, flow cytometry;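 active = inhibition above the screen-wide mean plus twice its standard deviation, cut at about 32% in these data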
* = called active by the depositor; x = not tested or not shown. Sampled rows, rich in hits. Any-hit rate of the full collection: about 1.2%.

SMILES | COUP-TFII inh | Efflux pump mplx | NR5A2 inv ag | NCOA2 inhibitor | SRC1 inh | NCOA3 inh | Yeast cmpd fluor | Mdr1 pump inh | CaCdr2 efflux inh | CaCdr1 efflux inh
O=C(CN(c1ccc(Cl)c(C(F)(F)F)c1)S(=O)(=O)c1ccccc1)N1CCOCC1 | 9 | 0.7* | -18 | -19 | 4 | 2 | 102 | 0 | 99 | 0
Cn1nc([N+](=O)[O-])nc1Sc1ccc(Cl)cc1 | 6 | 0.8* | 5 | 29 | 3 | 11 | 89 | 0 | 107 | 0
Cc1nnc(SCC(=O)N(CC(C)C)C2CCS(=O)(=O)C2)s1 (centres undefined) | -3 | 0 | 14 | 14 | 7 | -13 | x | x | x | x
O=C(NNC(=O)c1cccs1)c1ccc(S(=O)(=O)N2CCCCC2)cc1 | -11 | 11* | 14 | -17 | 8 | 8 | 98 | 0 | 96 | 0
O=C(Nc1ccc(NC(=O)c2ccc(Cl)cc2Cl)cc1)c1cccs1 | -22 | 1.3* | -16 | -35 | -8 | -17 | 98 | 0 | 85 | 0
Cc1ccc(C(C)C)cc1OCC(=O)Nc1nnc(C2CC2)s1 | 0 | 0 | 3 | 4 | -4 | -108 | 101 | 0 | 106 | 0
Cc1ccc2sc(NC(=O)CSc3nc(C)cc(C)c3C#N)nc2c1 | -61 | 0 | -136 | -32 | -120 | -96 | x | x | x | x
O=C(O)C(c1ccccc1)N1C(=O)/C(=C\c2ccc(O)c(O)c2)SC1=S (centres undefined) | 10 | 2.0* | -4 | -26 | -1 | -11 | 116 | 0 | 125 | 0
CCC(C)(C)c1ccc(Oc2cccc(C(=O)O)c2)cc1 | -20 | 0 | -75 | -26 | -86 | -73 | x | x | x | x
Cc1ccc(CNC(=O)CCCn2nc(C)c3c(C)n(-c4ccccc4)nc3c2=O)cc1 | 16 | 0 | -7 | 10 | 6 | 12 | 111 | 0 | 108 | 0
Cc1ccc(C(=O)Nc2ncc3c(n2)CC(c2ccco2)CC3=O)cc1 (centres undefined) | 2 | 9.0* | -29 | -2 | 16 | 4 | 105 | 0 | 89 | 0
Cc1ccc(C[n+]2ccccc2)cc1 | -3 | 0 | -1 | 7 | -10 | 6 | x | x | x | x
O=C(CSc1nccn1Cc1ccco1)Nc1ccccc1C(F)(F)F | -4 | 0 | -13 | -42 | -43 | -3 | x | x | x | x
CC(=O)Oc1cccc(/C=c2\sc3nc(-c4ccco4)nn3c2=O)c1 | 6 | 0 | 8 | -2 | -13 | 9 | 79 | 0 | 89 | 0
N#C/C(=C/c1ccncc1)c1nc2ccccc2s1 | -14 | 0 | -14 | -48 | -34 | -26 | 103 | 0 | 102 | 0
COc1ccccc1CN(C)C(=O)CN1CCN(CC(=O)Nc2ccccc2Cl)CC1 | -15 | 0 | -9 | 2 | -6 | -13 | x | x | x | x
COc1ccc(N2CCN(Cc3nc4c(c(=O)[nH]c(=O)n4C)n3CCCc3ccccc3)CC2)cc1 | 8 | 14* | 30 | -43 | 3 | 7 | 108 | 0 | 114 | 0
O=C(COC(=O)Cn1cnc2ccccc2c1=O)NNC(=O)c1ccc(Br)cc1 | -1 | 0.8* | 12 | 7 | -6 | 1 | 105 | 0 | 97 | 0
Cc1cc(NC(=O)CCC(=O)N(c2cccnc2)C(C(=O)NC2CCCC2)c2ccccc2)no1 (centres undefined) | 8 | 0 | -5 | -23 | -6 | 12 | 223 | 3 | 109 | 0
Cc1ccc(C)n1-c1ccc(C#N)cn1 | -8 | 0 | 6 | 11 | -12 | 15 | x | x | x | x
CCCOc1ccc(/C=c2\sc3nc(-c4ccco4)nn3c2=O)cc1OCC | -1 | 0 | -2 | -8 | 3 | -5 | 97 | 0 | 89 | 0
COc1ccc(C(C)=O)cc1CSc1nnc(C)s1 | -9 | 0 | 13 | -21 | -12 | -1 | x | x | x | x
CCN(C(C)=O)c1cnc(C=NNC(N)=S)c2ccccc12 | 2 | x | 66 | -10 | 16 | 41 | x | x | x | x
Cc1[nH]c2ccc(C(=O)OC(C)C(=O)N(C)C3CCCCC3)cc2c1C (centres undefined) | 3 | x | -26 | 21 | -4 | 4 | x | x | x | x
Cc1cc(C)cc(-n2ncc3c2CCCC3NC(=O)C2(C(N)=O)CC2)c1 (centres undefined) | 12 | 0 | -5 | 24 | 4 | 7 | x | x | x | x
SMILES | COUP-TFII inh | Efflux pump mplx | NR5A2 inv ag | NCOA2 inhibitor | SRC1 inh | NCOA3 inh | Yeast cmpd fluor | Mdr1 pump inh | CaCdr2 efflux inh | CaCdr1 efflux inh
CCOc1ccc(CCNC(=O)c2ccc(Oc3ccccc3)cc2)cc1OCC | 24 | x | x | x | x | x | x | x | x | x
CC(=O)NS(=O)(=O)c1ccc(N)cc1 | -8 | 0 | 3 | -22 | -9 | 9 | x | x | x | x
COc1ccc(-c2cc(C(=O)Nc3cc(S(=O)(=O)N4CCOCC4)ccc3N3CCOCC3)c3ccccc3n2)cc1 | 9 | 0.8* | -22 | 4 | 4 | 10 | 113 | 0 | 125 | 0
O=C(Nc1ccc(Cl)cc1)N1CCCC(Cn2cccc2)C1 (centres undefined) | 17 | 0 | 0 | -1 | -17 | -12 | x | x | x | x
COc1ccccc1-n1c(=O)[nH]c2c(C(N)=O)nc(-c3cccnc3)nc21 | -12 | 0 | 6 | -10 | -15 | 0 | x | x | x | x
CC1C/C(=C/c2cccn2C)C(=O)/C(=C/c2cccn2C)C1 (centres undefined) | 10 | 0 | 3 | -12 | -25 | -1 | x | x | x | x
CC1CCCCN1C(=O)c1ccc(Br)o1 (centres undefined) | 4 | 0 | 10 | 20 | 0 | 13 | x | x | x | x
COc1ccc(OC)c2c1C(=O)C(Cl)=C(Cl)C2=O | 20 | 1.5* | 10 | 20 | -115 | 23 | 123 | 1 | 246* | 1
Cc1ccc(S(=O)(=O)N2CCOCC2)cc1NC(=O)COC(=O)CNC(=O)c1ccccc1 | -3 | 9.1* | 8 | -6 | -5 | 0 | 102 | 0 | 101 | 0
O=C(NCc1ccc(F)cc1Cl)C1CC(=O)N(C2CCCCCCC2)C1 (centres undefined) | 22 | 0 | -16 | -1 | -11 | 5 | x | x | x | x
